Unmarked numbers belong to inactive results. Inconclusive results are not listed. A call without a number means that no potency is given here. Activity calls are given as the source filed them. Unless noted, calls follow the shape of the dose curve; as a rule, active = well fitted curve in the direction sought with a large enough effect in the repeat runs; inconclusive = weak or mixed curves; inactive = no such curve, though single readings can be large; an effect the other way counts as inactive or inconclusive.
Legend:
[1] = molecular target: Thyrotropin-releasing hormone receptor (Homo sapiens) (UniProt P34981); experiment: qHTS assay to identify small molecule agonists of the thyrotropin-releasing hormone receptor (TRHR) signaling pathway (AID 1346891; calls by dose curve;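 also: HEK293 cells expressing TRHR with calcium dye readout; series mostly up to about 58 µM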)
Thyrotropin-releasing hormone receptor (Homo sapiens), sequence (P34981 whole entry, looked up): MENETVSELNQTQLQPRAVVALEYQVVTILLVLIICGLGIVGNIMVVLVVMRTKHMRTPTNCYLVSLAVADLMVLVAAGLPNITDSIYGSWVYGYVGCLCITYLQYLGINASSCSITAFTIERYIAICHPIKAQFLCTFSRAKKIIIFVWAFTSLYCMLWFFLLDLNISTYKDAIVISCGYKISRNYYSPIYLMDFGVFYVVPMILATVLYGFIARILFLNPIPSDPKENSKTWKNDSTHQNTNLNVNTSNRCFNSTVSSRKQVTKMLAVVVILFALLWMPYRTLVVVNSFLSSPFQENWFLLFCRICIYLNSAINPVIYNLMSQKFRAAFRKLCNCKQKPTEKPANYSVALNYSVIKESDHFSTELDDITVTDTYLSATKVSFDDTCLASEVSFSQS
Summary of the method: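 Kinetic fluorescence (3 min, 1 s intervals) reported intracellular calcium after compound transfer onto TRHR-Hek293 cells pre-loaded with dye for 2 h at 37 °C.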

[2] = Human pregnane X receptor (PXR) small molecule agonists, qHTS cell viability counter screen (AID 1346977); also: nearly all actives have a fitted effect of over 50% in size
Summary of the method: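 HepG2 cells stably carrying the PXR-Luc reporter are cultured with 5% charcoal-stripped FBS and treated with compounds for 24hr. CellTiter-Fluor is added at 23hr and fluorescence is read after 1hr.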

[3] = Caspase-3/7 induction in HepG2 cells by small molecules, qHTS assay (AID 1346978); also: nearly all actives have a fitted effect of over 15% in size
Summary of the method: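 Wild-type HepG2 cells, 2,000/well, settled 5 hr at 37 C and 5% CO2, then compound-treated for 17 hr; caspase-3/7 activity read by luminescent Caspase-Glo 3/7 after 30 min at room temperature.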

[4] = Caspase-3/7 induction in CHO-K1 cells by small molecules, qHTS cell viability counter screen (AID 1346979); also: nearly all actives have a fitted effect of over 35% in size
Summary of the method: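 Seeding: 1,500 CHO-K1 cells/well. Rest: 5hr, 37C. Treatment: compounds in DMSO, 16hr. Read: CellTiter-Fluor, 1hr, fluorescence.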

[5] = Caspase-3/7 induction in CHO-K1 cells by small molecules, qHTS assay (AID 1346980); also: nearly all actives have a fitted effect of over 15% in size
Summary of the method: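 Wild-type CHO-K1 cells exposed to compounds for 17hr at 37 C, 5% CO2. Caspase-3/7 activity then measured by Caspase-Glo 3/7 luminescence after 30min at room temperature.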

[6] = Caspase-3/7 induction in HepG2 cells by small molecules, qHTS cell viability counter screen (AID 1346981); also: series mostly up to about 92 µM; nearly all actives have a fitted effect of over 30% in size
Summary of the method: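 Steps: seed 2,000 HepG2 cells per well; incubate 5 hr at 37 C; pin-add compounds in DMSO; incubate 16 hr; add CellTiter-Fluor; after 1 hr at 37 C and 5% CO2, read fluorescence.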

[7] = molecular target: Nuclear receptor subfamily 1 group I member 2 (Homo sapiens) (UniProt O75469); experiment: Human pregnane X receptor (PXR) small molecule agonists, qHTS assay (AID 1346982); also: nearly all actives have a fitted effect of over 35% in size
Nuclear receptor subfamily 1 group I member 2 (Homo sapiens), sequence (O75469 whole entry, looked up): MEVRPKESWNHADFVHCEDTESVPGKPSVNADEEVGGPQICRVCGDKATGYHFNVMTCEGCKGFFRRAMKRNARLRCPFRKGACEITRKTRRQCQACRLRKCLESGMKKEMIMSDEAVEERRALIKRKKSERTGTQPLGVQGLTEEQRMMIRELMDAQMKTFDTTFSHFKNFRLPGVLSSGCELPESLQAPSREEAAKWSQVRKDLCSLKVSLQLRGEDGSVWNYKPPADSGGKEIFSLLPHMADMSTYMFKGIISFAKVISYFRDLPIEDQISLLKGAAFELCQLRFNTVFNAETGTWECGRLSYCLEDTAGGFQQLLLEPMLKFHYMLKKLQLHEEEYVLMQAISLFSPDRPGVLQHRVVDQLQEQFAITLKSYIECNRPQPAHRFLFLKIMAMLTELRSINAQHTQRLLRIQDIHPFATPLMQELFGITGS
Summary of the method: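 Agonist mode qHTS: PXR-Luc HepG2 cells plated 5 hr before DMSO-dissolved compounds were pinned in, cultured 24 hr at 37 C, 5% CO2; ONE-Glo luminescence readout.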

[8] = molecular target: Nuclear receptor subfamily 1 group I member 2 (Rattus norvegicus) (UniProt Q9R1A7); experiment: Rat pregnane X receptor (rPXR) activation by small molecules, qHTS assay (AID 1346983); settings: rPXR luciferase reporter cells, One-Glo luminescence, 24 h; hits give high values; also: nearly all actives have a fitted effect of over 20% in size
Nuclear receptor subfamily 1 group I member 2 (Rattus norvegicus), sequence (Q9R1A7 whole entry, looked up): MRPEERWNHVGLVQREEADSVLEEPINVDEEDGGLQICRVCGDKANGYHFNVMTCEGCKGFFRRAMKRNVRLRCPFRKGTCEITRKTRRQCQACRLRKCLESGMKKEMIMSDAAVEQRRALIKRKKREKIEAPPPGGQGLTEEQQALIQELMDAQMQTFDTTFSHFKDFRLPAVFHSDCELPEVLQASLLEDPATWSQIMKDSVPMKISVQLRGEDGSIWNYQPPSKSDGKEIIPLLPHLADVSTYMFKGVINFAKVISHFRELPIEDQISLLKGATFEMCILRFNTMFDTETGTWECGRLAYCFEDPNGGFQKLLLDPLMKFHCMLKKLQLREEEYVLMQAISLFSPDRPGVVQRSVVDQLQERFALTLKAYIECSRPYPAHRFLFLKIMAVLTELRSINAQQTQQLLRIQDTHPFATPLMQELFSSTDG
Summary of the method: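 Cell-based rPXR activation assay: rPXR cells, 2,000 per well, rested 5hr at 37 C, then exposed to compounds in DMSO for 24 hr at 37 C. Luciferase activity read by One-Glo luminescence after 30 min at room temperature.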

[9] = molecular target: Nuclear receptor subfamily 1 group I member 2 (Homo sapiens) (UniProt O75469); experiment: CYP3A4 induction through human pregnane X receptor (PXR) by small molecules, qHTS assay (AID 1346984); also: nearly all actives have a fitted effect of over 40% in size; also: potency is read from the fitted curve at half-maximal effect
Summary of the method: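 Steps: seed DPX-2 cells, 5 hr at 37C; pin-transfer compounds; 24 hr at 37C; add Luciferin-IPA (3uM final), 3 hr at 37C; add One-Glo, 30 min RT; read luminescence.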

[10] = molecular target: Nuclear receptor subfamily 1 group I member 2 (Homo sapiens) (UniProt O75469); experiment: Human pregnane X receptor (PXR) activation by small molecules, qHTS assay (AID 1346985); also: nearly all actives have a fitted effect of over 40% in size; also: potency is read from the fitted curve at half-maximal effect
Summary of the method: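 DPX-2 cells (HepG2 co-transfected with a PXR response element and a CYP3A4-promoter luciferase construct) were seeded at 2,000 per well, rested 5 hr at 37C, then exposed to DMSO-dissolved compounds for 24 hr. Activation was read as luciferase luminescence.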

SMILES	outcome [1]	Potency [2]	Potency [3]	Potency [4]	outcome [5]	Potency [6]	Potency [7]	max activation [8] [%]	Potency [9]	Potency [10]
NC(CSCC(=O)O)C(=O)O (stereo not given)	inactive	inactive	inactive	inactive	inactive	inactive	inactive	-3.73	inactive	inactive
O=C(O)Cc1ccc(CCNS(=O)(=O)c2ccc(Cl)cc2)cc1	inactive	inactive	inactive	inactive	inactive	inactive	inactive	-10	inactive	inactive
CN1CCN(c2cc3c(cc2F)c(=O)c(C(=O)O)cn3-c2ccc(F)cc2)CC1	inactive	inactive	inactive	inactive	inactive	inactive	inactive	-3.97	inactive	inactive
CC(C)CCCC(C)N (stereo not given)	inactive	inactive	inactive	inactive	inactive	inactive	inactive	-5.35	inactive	inactive
O=C(CCCN1CCC(O)(c2cccc(C(F)(F)F)c2)CC1)c1ccc(F)cc1	inactive	inactive	inactive	inactive	inactive	inactive	inactive	1.11	4.47 µM (active)	12.6 µM (active)

Reference: PubChem BioAssay (Tox21)
